Data reported in PubChem BioAssay.
Active and inactive are the calls of the source.

Tests used:
[1] = optical density shifts of acrAB sulA E. coli – strain DRC41, OD650, 48 h, E. coli filamentation inducer project, primary screen (AID 1152); conditions: higher = more signal, called active from +8 up or from −8 down;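 note: E. coli MC1000 strain DRC41 lacking acrAB efflux pump and sulA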
[2] = probe aLefty1 binding on compound microarray – biochemical, small-molecule microarray, 635/667 nm fluorescence, primary screen (AID 1153); conditions: higher = more signal;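 note: score merges spot fluorescence with signal-to-noise ratio from the scanned slide images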
[3] = plasmodial surface anion channel blockers, osmotic lysis – cell-based, P. falciparum Indochina, OD700, 1 h, primary screen (AID 1154); conditions: P. falciparum Indochina infected RBC osmotic lysis, higher = more signal, called active from +8 up or from −8 down
[4] = plasmodial surface anion channel blockers, osmotic lysis – cell-based, P. falciparum Indochina, OD700, 2 h, primary screen (AID 1155);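 note: lysis reports solute entry through the parasite surface anion channel PSAC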; conditions: P. falciparum Indochina infected erythrocytes, higher = more signal, called active from +8 up or from −8 down
[5] = changes in parasitized red cell lysis, either direction – P. falciparum Indochina, OD700, 3 h, PSAC antagonist project, primary screen (AID 1156); conditions: P. falciparum-infected erythrocytes, osmotic lysis, higher = more signal, called active from +8 up or from −8 down
[6] = plasmodial surface anion channel blockers, osmotic lysis – cell-based, P. falciparum Indochina, OD700, 18 h, primary screen (AID 1157); conditions: P. falciparum Indochina infected erythrocytes, osmotic lysis OD700, 18 h; higher = more signal, called active from +8 up or from −8 down
[7] = S6 kinase pathway phospho-S6 level changes – cell-based, A549, cytoblot, luminescence, serum-stimulated, primary screen (AID 1158); conditions: 5 h, higher = more signal;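 note: serum-stimulated A549 lung adenocarcinoma cells; signal is phosphorylated S6 detected by cytoblot immunostaining with HRP secondary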
[8] = target: NADPH oxidase 2 (Homo sapiens) (UniProt P04839); test: compounds shifting NOX2 Amplex Red fluorescence – cell-based, HEK293-NOX2, PMA-stimulated, NOX inhibitor project, primary screen (AID 1159); conditions: 45 min, higher = more signal, called active from +8 up or from −8 down; note: test concentration not given here
Sequence of NADPH oxidase 2 (Homo sapiens) (P04839 whole entry, looked up): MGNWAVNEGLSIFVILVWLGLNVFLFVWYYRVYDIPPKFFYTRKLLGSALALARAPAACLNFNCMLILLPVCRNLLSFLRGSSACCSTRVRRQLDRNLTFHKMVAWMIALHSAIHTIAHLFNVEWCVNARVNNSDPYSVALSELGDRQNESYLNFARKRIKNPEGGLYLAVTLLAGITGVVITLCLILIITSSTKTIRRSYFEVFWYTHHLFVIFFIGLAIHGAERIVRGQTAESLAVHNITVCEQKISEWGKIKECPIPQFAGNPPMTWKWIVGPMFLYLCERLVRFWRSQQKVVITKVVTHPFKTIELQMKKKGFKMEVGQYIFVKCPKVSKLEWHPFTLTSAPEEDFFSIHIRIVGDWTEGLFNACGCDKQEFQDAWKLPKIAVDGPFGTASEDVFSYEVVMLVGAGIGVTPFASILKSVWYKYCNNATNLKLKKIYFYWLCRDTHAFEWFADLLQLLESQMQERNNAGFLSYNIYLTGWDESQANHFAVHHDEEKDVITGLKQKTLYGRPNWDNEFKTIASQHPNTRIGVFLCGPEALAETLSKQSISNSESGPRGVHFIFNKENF

[9] = target: NADPH oxidase 4 (Homo sapiens) (UniProt Q9NPH5); test: compounds shifting NOX4 Amplex Red fluorescence – cell-based, HEK293-NOX4, tetracycline-induced, NOX inhibitor project, primary screen (AID 1160); conditions: HEK293-NOX4, Amplex Red H2O2 fluorescence, 45 min; higher = more signal, called active from +8 up or from −8 down
Sequence of NADPH oxidase 4 (Homo sapiens) (Q9NPH5 whole entry, looked up): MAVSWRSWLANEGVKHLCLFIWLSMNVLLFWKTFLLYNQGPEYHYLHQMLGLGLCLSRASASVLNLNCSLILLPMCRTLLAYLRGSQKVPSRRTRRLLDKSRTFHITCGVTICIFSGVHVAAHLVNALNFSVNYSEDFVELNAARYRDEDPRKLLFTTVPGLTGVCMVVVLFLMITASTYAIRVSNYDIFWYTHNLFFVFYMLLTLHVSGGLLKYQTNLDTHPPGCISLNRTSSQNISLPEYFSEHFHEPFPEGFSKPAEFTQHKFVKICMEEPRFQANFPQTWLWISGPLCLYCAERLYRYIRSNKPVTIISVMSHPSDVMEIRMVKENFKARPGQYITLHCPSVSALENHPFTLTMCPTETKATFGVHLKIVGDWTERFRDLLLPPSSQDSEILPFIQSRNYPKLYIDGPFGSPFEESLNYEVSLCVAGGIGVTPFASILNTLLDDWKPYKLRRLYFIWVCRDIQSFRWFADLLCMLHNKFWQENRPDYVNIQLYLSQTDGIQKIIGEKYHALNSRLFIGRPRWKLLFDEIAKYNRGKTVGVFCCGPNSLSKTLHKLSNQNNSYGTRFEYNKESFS

[10] = target: NADPH oxidase 5 (Homo sapiens) (UniProt Q96PH1); test: compounds shifting NOX5 Amplex Red fluorescence – cell-based, HEK293-NOX5, NOX inhibitor project, primary screen (AID 1161); conditions: HEK293-NOX5, ionomycin, 45 min, higher = more signal
Sequence of NADPH oxidase 5 (Homo sapiens) (Q96PH1 whole entry, looked up): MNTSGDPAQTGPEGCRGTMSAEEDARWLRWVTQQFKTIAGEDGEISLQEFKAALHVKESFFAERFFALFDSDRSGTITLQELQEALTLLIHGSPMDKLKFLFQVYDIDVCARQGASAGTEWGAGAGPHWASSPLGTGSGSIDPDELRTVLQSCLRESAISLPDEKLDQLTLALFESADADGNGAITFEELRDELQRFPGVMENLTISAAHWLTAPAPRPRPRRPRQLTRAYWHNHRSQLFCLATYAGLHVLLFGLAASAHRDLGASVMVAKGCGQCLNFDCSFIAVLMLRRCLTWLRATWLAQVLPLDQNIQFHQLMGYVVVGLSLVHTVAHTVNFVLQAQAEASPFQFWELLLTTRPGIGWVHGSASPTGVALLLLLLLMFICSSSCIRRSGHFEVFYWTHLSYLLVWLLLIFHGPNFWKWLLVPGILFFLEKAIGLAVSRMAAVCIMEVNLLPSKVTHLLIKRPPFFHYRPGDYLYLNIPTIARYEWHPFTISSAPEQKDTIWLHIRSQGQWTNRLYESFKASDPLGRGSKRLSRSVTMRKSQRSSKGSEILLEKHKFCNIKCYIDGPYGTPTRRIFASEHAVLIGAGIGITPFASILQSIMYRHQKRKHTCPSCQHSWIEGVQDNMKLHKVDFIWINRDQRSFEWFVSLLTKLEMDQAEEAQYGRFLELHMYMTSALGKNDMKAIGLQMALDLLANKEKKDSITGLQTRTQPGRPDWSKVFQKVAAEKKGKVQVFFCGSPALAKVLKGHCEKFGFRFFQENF

SMILES	z-score [1]	composite z-score [2]	z-score [3]	z-score [4]	z-score [5]	z-score [6]	z-score [7]	z-score [8]	z-score [9]	z-score [10]
COc1ccc(C(=O)Nc2cccc(CN3C(=O)[C@@]4(O[C@@H](CCn5cc(CCO)nn5)[C@H]([Si](C)(C)c5ccc(OC)cc5)[C@H]4C)c4ccccc43)c2)cc1	-2.23 (inactive)	0.223	13.4 (active)	2.74 (inactive)	0.318 (inactive)	1.26 (inactive)	-0.782	-3.75 (inactive)	-0.389 (inactive)	2.37
COCCOC(=O)N1C(=O)[C@@]2(c3cc(C#CC4(O)CCCCCC4)ccc31)[C@H](C(=O)N1CCCCCCC1)[C@H]1C(=O)O[C@H](c3ccccc3)[C@H](c3ccccc3)N1[C@@H]2c1ccccc1OCCO	0.139 (inactive)	2.53	1.04 (inactive)	1.53 (inactive)	1.05 (inactive)	1.07 (inactive)	0.535	0.528 (inactive)	-0.409 (inactive)	1.29
COC(=O)C[C@@H]1C[C@H](C)[C@]2(O1)C(=O)N(Cc1ccccc1)c1ccc(NC(C)=O)cc12	0.442 (inactive)	-0.193	1.66 (inactive)	-0.0327 (inactive)	0.962 (inactive)	0.0822 (inactive)	0.525	0.627 (inactive)	-1.06 (inactive)	2.27
COCCOC(=O)N1C(=O)[C@@]2(c3cc(C#CCC(C(=O)OC)C(=O)OC)ccc31)[C@H](c1ccccc1OCCO)N1[C@H](c3ccccc3)[C@H](c3ccccc3)OC(=O)[C@H]1[C@@H]2C(=O)N1CCc2cc(OC)c(OC)cc2C1	2.09 (inactive)	0.438	1.87 (inactive)	-0.226 (inactive)	-0.23 (inactive)	-0.466 (inactive)	0.61	1.26 (inactive)	1.56 (inactive)	0.631
COc1ccc([Si](C)(C)[C@@H]2[C@@H](CC(=O)N(CCO)Cc3ccccc3)O[C@]3(C(=O)N(C)c4ccccc43)[C@H]2C)cc1	-0.733 (inactive)	0.31	11.8 (active)	2.07 (inactive)	-0.87 (inactive)	0.57 (inactive)	0.388	0.406 (inactive)	0.965 (inactive)	-1.21
CC(c1ccccc1)C(O)C1C=CC2C(=O)NC(=O)C2N1Nc1ccccn1 (stereo not given)	-0.671 (inactive)	0.314	0.887 (inactive)	0.561 (inactive)	-0.255 (inactive)	0.801 (inactive)	-0.8	-0.479 (inactive)	-3.8 (inactive)	-1.79
Cc1cc(C)cc(N2C(=O)CS(=O)(=O)C2c2cccc([N+](=O)[O-])c2)c1 (stereo not given)	0.469 (inactive)	1.33	0.548 (inactive)	-0.385 (inactive)	0.809 (inactive)	-1.48 (inactive)	1.48	0.316 (inactive)	0.227 (inactive)	1.63
CC=CC(O)C1C=CC2C(=O)N(c3ccccc3)C(=O)C2N1Nc1ccc(C(C)C)cc1 (stereo not given)	-1.63 (inactive)	0.424	20.2 (active)	7.4 (inactive)	1.39 (inactive)	1.68 (inactive)	-0.521	-0.68 (inactive)	-3.67 (inactive)	-4.2
O=C(CS)NCCCCCCNC(=O)[C@H]1C[C@H]2C(=O)NCC(=O)N2[C@H]1c1ccc(O)cc1	-0.618 (inactive)	-0.0969	2.33 (inactive)	0.141 (inactive)	-2.02 (inactive)	0.23 (inactive)	-0.598	1.45 (inactive)	0.407 (inactive)	-0.391
COCCOC(=O)N1C(=O)[C@@]2(c3cc(C#CCNC(N)=O)ccc31)[C@H](C(=O)N1CCN(c3ncccn3)CC1)[C@H]1C(=O)O[C@H](c3ccccc3)[C@H](c3ccccc3)N1[C@@H]2c1ccccc1OCCO	1.07 (inactive)	0.248	2.72 (inactive)	1.32 (inactive)	0.749 (inactive)	0.883 (inactive)	0.915	1.99 (inactive)	0.756 (inactive)	-1.08
C=CCNC(=O)[C@@H]1[C@H]2C(=O)O[C@H](c3ccccc3)[C@H](c3ccccc3)N2[C@H](c2ccc(OCCO)cc2)[C@@]12C(=O)Nc1ccccc12	1.52 (inactive)	0.0235	5.12 (inactive)	0.39 (inactive)	-0.844 (inactive)	0.002 (inactive)	4.16	1.38 (inactive)	0.767 (inactive)	-0.355
Cc1ccc(S[C@]2(C(=O)NCCN3CCOCC3)CC(=O)N(Cc3cc(C(F)(F)F)cc(C(F)(F)F)c3)[C@@H]2c2ccc(CO)cc2I)cc1	0.288 (inactive)	0.0742	2.66 (inactive)	-0.599 (inactive)	-1.61 (inactive)	-1.68 (inactive)	0.704	2.05 (inactive)	-0.995 (inactive)	3.01
CC(C)N1C(=O)c2ccccc2[C@@H](C(=O)NCCCN(C)C)[C@@H]1c1ccc(CO)cc1	-0.534 (inactive)	1.17	2.45 (inactive)	-0.0098 (inactive)	2.5 (inactive)	0.181 (inactive)	-0.0692	1.08 (inactive)	-0.858 (inactive)	-1.54
CC(C)C[C@@H]1NC(=O)[C@H]2C[C@@H](C(=O)NCCCCCNC(=O)CS)[C@@H](c3cccc(OCCO)c3)N2C1=O	-0.586 (inactive)	-0.0511	2.59 (inactive)	0.505 (inactive)	-0.47 (inactive)	0.327 (inactive)	-0.592	2.16 (inactive)	1.21 (inactive)	0.93
C[N+](C)(C)CCCCCCNC(=O)[C@H]1C[C@H]2C(=O)N3CCC[C@H]3C(=O)N2[C@H]1c1ccc(O)cc1	0.864 (inactive)	-0.0489	1.37 (inactive)	-0.948 (inactive)	-0.937 (inactive)	-1.44 (inactive)	0.707	-0.87 (inactive)	-1 (inactive)	-2.81
CC(C)CNC(=O)[C@@]1(c2ccc([N+](=O)[O-])cc2)CC(=O)N(CC23CC4CC(CC(C4)C2)C3)[C@@H]1c1ccc(CO)cc1	2.76 (inactive)	0.227	2.75 (inactive)	-0.14 (inactive)	0.856 (inactive)	-0.36 (inactive)	0.802	-0.129 (inactive)	-1.06 (inactive)	0.965
CN(C)CCCCCCNC(=O)[C@H]1C[C@H]2C(=O)N[C@@H](CCCCN)C(=O)N2[C@H]1c1ccc(O)cc1	-0.261 (inactive)	2.82	-0.294 (inactive)	0.155 (inactive)	-0.844 (inactive)	0.303 (inactive)	0.169	0.418 (inactive)	-0.145 (inactive)	0.887
C=CCNC(=O)[C@H]1[C@@H]2C(=O)O[C@@H](c3ccccc3)[C@@H](c3ccccc3)N2[C@@H](c2ccc(O)cc2)[C@]12C(=O)N(C(=O)OCCOC)c1ccc(C#CCCO)cc12	1.23 (inactive)	0.0341	1.89 (inactive)	0.658 (inactive)	0.958 (inactive)	0.418 (inactive)	0.102	0.74 (inactive)	0.261 (inactive)	0.533
[N-]=[N+]=NCc1ccccc1C[C@]1(C(=O)NCCN2CCOCC2)N=C(c2ccc(OCCCO)cc2)O[C@H]1c1ccccc1N=[N+]=[N-]	0.991 (inactive)	0.586	34.3 (active)	31.4 (active)	2.82 (inactive)	8.68 (active)	-0.176	-1.69 (inactive)	0.636 (inactive)	-0.368
CCOC(=O)C[C@H]1[C@H](OC(=O)c2ccc(-c3ccccc3)cc2)[C@@H](NC(=O)c2ccc(-c3ccccc3)cc2)c2cc(OCCCO)ccc2N1C(=O)Cc1ccc(OC)cc1	-0.783 (inactive)	-0.0061	11.4 (active)	0.618 (inactive)	-0.397 (inactive)	0.602 (inactive)	0.491	-1.3 (inactive)	0.622 (inactive)	-0.0798
CCOC(=O)C1=CCC(c2ccc([N+](=O)[O-])cc2)N(S(=O)(=O)c2ccc(C)cc2)C1 (stereo not given)	-0.65 (inactive)	0.0839	5.2 (inactive)	1.91 (inactive)	-0.364 (inactive)	0.781 (inactive)	-0.864	1.07 (inactive)	0.135 (inactive)	0.739
CN(C)C(=O)[C@]1(CCC(=O)OC(C)(C)C)N=C(c2ccc(OCCCO)cc2)O[C@@H]1c1ccccc1N=[N+]=[N-]	0.761 (inactive)	1.33	31 (active)	29.8 (active)	1.37 (inactive)	2.34 (inactive)	-0.294	-4.53 (inactive)	-0.32 (inactive)	-1.98
Cc1cc(C)c(C(O)C2C=CC3C(=O)N(c4ccccc4)C(=O)C3N2Nc2ccc(C#N)cc2)c(C)c1 (stereo not given)	-0.197 (inactive)	0.938	7.4 (inactive)	1.27 (inactive)	0.742 (inactive)	1.27 (inactive)	-0.649	0.0492 (inactive)	-2.68 (inactive)	-2.1
